SIRT5 inh: SIRT5 desuccinylase inhibitors, primary screen, biochemical, fluorescence imaging, single point, set 5; 330,000 compounds, 1.1% hits; Purified SirT5, succinyl-peptide AMC, trypsin-coupled fluorescence; NAD-dependent protein deacylase sirtuin-5, mitochondrial (Homo sapiens), Q9NXA8; inhibition, % at 15 µM; in the data active means inhibition above about 15%
Target sequence (Q9NXA8 whole entry, looked up): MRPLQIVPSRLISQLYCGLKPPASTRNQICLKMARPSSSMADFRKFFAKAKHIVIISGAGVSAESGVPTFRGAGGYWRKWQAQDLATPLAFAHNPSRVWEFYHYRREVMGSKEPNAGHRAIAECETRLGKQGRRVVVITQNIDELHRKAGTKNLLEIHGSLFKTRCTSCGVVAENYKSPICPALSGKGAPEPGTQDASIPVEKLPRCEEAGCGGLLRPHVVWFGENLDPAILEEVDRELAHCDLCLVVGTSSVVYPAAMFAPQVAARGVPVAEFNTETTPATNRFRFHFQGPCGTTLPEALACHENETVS
CASP6 VEID inh: human caspase-6 inhibitors, primary screen, biochemical, VEID-R110 fluorescence, single point, set 2; P55212; purified caspase-6, Z-VEID-R110 cleavage fluorescence; 350,000 compounds, 0.53% hits; inhibition, % at 12.5 µM; AID 686996, 2013;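 active means mean inhibition across replicates at least about 35%, with every replicate also reaching that limit, limit read from the data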
PfHsp90 set2: growth inhibition of PfHsp90-expressing yeast, primary screen, antimalarial PfHsp90 inhibitor project, S. cerevisiae, BacTiter-Glo luminescence, single point, set 2; 310,000 compounds, 0.32% hits; BacTiter-Glo ATP, 48 h; yeast lacking PDR1 and PDR3 efflux regulators; inhibition, % at 9.4 µM;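 active means every replicate shows inhibition above about 80%, whatever the replicate mean, limit read from the data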
ARNT TACC3 PPI: disruptors of ARNT/TACC3 protein interaction, primary screen, biochemical, AlphaScreen, single concentration | Transforming acidic coiled-coil-containing protein 3 (Homo sapiens), Q9Y6A5 | AlphaScreen His-ARNT PAS-B/GST-TACC3 binding, luminescence; TACC3 fragment carries E629A point mutation | inhibition, % at 9.99 µM | 390,000 compounds, 0.66% hits;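 active means mean inhibition of replicates at least 50% and at least half of replicates each reaching 50%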
NSD2 HMT inh: NSD2 histone methyltransferase inhibitors, primary screen, biochemical, AlphaScreen, single concentration, set 2; Histone-lysine N-methyltransferase NSD2 (Homo sapiens), O96028; NSD2 peptide methylation, 120 min; inhibition, % at 12.5 µM; 310,000 compounds, 0.54% hits; AID 743445, 2014; in the data active means inhibition above about 50%
Numbers stand for hits; – = inactive; · = not tested or not shown; ! = a repeat was not active. Only some compounds are listed: those with a hit (about 2.1% of all), similar ones and a draw of the others.

SMILES	SIRT5 inh	CASP6 VEID inh	PfHsp90 set2	ARNT TACC3 PPI	NSD2 HMT inh
COc1cc(OC)cc(N2C(=O)CC(N3CCC(C(=O)N4CCCCC4)CC3)C2=O)c1 (centres undefined)	–	–	82.2	–	–
COc1ccc(NC(=O)N(C)C[C@H]2Oc3ccc(NC(=O)NC4CCCCC4)cc3C(=O)N([C@@H](C)CO)C[C@@H]2C)cc1	–	–	·	–	·
COc1ccc(S(=O)(=O)Nc2ccc3c(c2)C(=O)N([C@@H](C)CO)C[C@@H](C)[C@@H](CN(C)S(=O)(=O)c2ccc(F)cc2)OCCCC[C@H](C)O3)cc1	16	–	·	–	·
O=C1c2ccccc2-c2nccnc21	·	·	–	–	·
CCOc1cc(/C=C\[N+](=O)[O-])ccc1OCC(=O)Nc1ccccc1C	·	·	110	–	–
COC(=O)C(CC#Cc1ccc2c(c1)[C@]1(C(=O)N2)[C@H](C(=O)N2CCCCCCC2)[C@H]2C(=O)O[C@H](c3ccccc3)[C@H](c3ccccc3)N2[C@@H]1c1ccc(OCCO)cc1)C(=O)OC	–	–	·	–	·
CCCC(=O)Nc1ccc2c(c1)C(=O)N(C)C[C@H](OC)[C@H](C)CN(C)[C@@H](C)CO2	–	–	·	–	·
CC1(C)CN(c2ccccc2)N(C(=O)c2ccc(F)cc2)C1=O	23.6	–	–	–	–
CC(=O)Nc1ccc(/C=N/NC(=O)c2cc(-c3ccco3)nc3ccccc23)cc1	–	–	–	–	–
CCOC(=O)C1CCCN(C2CC(=O)N(c3cccc(C(F)(F)F)c3)C2=O)C1 (centres undefined)	·	·	119.7	–	–
O=C(O)c1ccccc1NS(=O)(=O)c1ccc(N/N=C/c2ccc(O)c(O)c2)c([N+](=O)[O-])c1	21	64	–	–	116
CCCNC(=O)c1cc2c(c(-c3cccc(-c4cccc(OC)c4)c3)n1)[C@H](CCO)N([S@@](=O)C(C)(C)C)C2	17.8	–	·	–	·
CCOc1ccc2c(c1)C(NC(C)=O)C(=O)N2CCN1CCOCC1 (centres undefined)	–	55.1	–	–	·
COc1ncnc2c1ncn2CCCN1CCN(c2ccccn2)CC1	27.7	–	·	·	·
CC(C)C[C@H](NC(=O)c1nc[nH]c1C(=O)NC1CCNCC1)C(=O)OC(C)(C)C	17	–	–	–	·
C[C@H](CO)N1C[C@H](C)[C@@H](CN(C)C(=O)c2ccc(N3CCN(C)CC3)cc2)OCc2cnnn2CCCC1=O	33!	–	·	–	·
OCCOCCn1c(C2CCCN2c2nc(-c3ccc(F)cc3)cs2)nc2cc(Cl)c(Cl)cc21 (centres undefined)	·	–	110	–	·
C[C@@H]1CN([C@@H](C)CO)C(=O)c2cc(C#CC3CCCC3)cnc2O[C@@H]1CN(C)S(=O)(=O)c1cccc(F)c1	–	–	·	–	·
Cc1ccc(S(=O)(=O)Nc2ccc3c(c2)C(=O)N([C@@H](C)CO)C[C@@H](C)[C@H](CN(C)S(=O)(=O)c2ccc(F)cc2)OCCCC[C@@H](C)O3)cc1	18	–	·	–	·
CCCNC(=O)[C@@H]1[C@@H](CO)[C@@H]2Cn3c(ccc(-c4cccnc4)c3=O)[C@H]1N2C(=O)Nc1ccccc1	–	–	·	–	·
CC(C)(C)C(=O)COC(=O)C1CC(=O)N(c2ccccc2)C1 (centres undefined)	–	–	–	·	–
COc1ccc2c(ccc[n+]2[O-])c1	–	–	·	–	–
O=c1[nH]c2ccccc2c(O)c1SCCO	18	–	–	·	–
Cc1cccc(NCc2cc(Cl)ccc2O)n1	–	–	–	–	·
CCc1cc[n+](C2=C([O-])c3ccccc3C(=O)/C2=N\S(=O)(=O)c2cccs2)cc1	–	–	–	–	82
